# The full list was thinned out, with the strongest signals kept by preference.
# B1: Pbx1CASH domain (Cryptococcus neoformans) (protein)
# chain: MDETKPLWGNPRADGISLACKDSIVERNVVYDATDGAIVLFGSAGSTVKNNHVYARTRVILGGINLVDYEPWDGDYTNVKVHHNHLYALGRYFKVGIVIGPASWSDDTESVVHSASVTDNEFSGGYWGYGIVVASAKNFEVLRNKVIWDGEQGVARFSGVPGS
# What was measured:
# Test in all cases: glycan array binding signal (z-score within array); higher = stronger binding
# Conditions in all cases: glycan notation: IUPAC condensed, linker removed
# [1] = target: Fuc(a1-2)Gal(b1-3)GalNAc(b1-3)Gal
# Outline: (§1)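 The binding signal is a Z-score computed within each array. Data were drawn from 3228 arrays in the Consortium for Functional Glycomics database, restricted to those with a known protein sequence. Scores were averaged over arrays of the same protein sequence at different concentrations or buffers, and over linkers, and negative values can be taken as non-binding.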
# [2] = target: Fuc(a1-2)Gal(b1-3)GalNAc(b1-3)Gal(a1-4)Gal(b1-4)Glc
# Outline: as §1
# [3] = target: Fuc(a1-2)Gal(b1-3)GlcNAc(b1-3)[Gal(b1-4)GlcNAc(b1-6)]Gal(b1-4)Glc
# Outline: as §1
# [4] = target: Fuc(a1-2)Gal(b1-4)[Fuc(a1-3)]GlcNAc(b1-3)GalNAc
# Outline: as §1
# [5] = target: Fuc(a1-2)[Gal(a1-3)]Gal(b1-4)GlcNAc(b1-2)Man(a1-3)[Fuc(a1-2)[Gal(a1-3)]Gal(b1-4)GlcNAc(b1-2)Man(a1-6)]Man(b1-4)GlcNAc(b1-4)[Fuc(a1-6)]GlcNAc
# Outline: as §1
# [6] = target: Fuc(a1-2)[GalNAc(a1-3)]Gal(b1-4)[Fuc(a1-3)]GlcNAc
# Outline: as §1
# [7] = target: Fuc(a1-3)[Gal(b1-4)]GlcNAc(b1-2)Man(a1-3)[Fuc(a1-3)[Gal(b1-4)]GlcNAc(b1-2)Man(a1-6)]Man(b1-4)GlcNAc(b1-4)[Fuc(a1-6)]GlcNAc
# Outline: as §1
# [8] = target: Fuc(a1-3)[Gal(b1-4)]GlcNAc(b1-3)Gal(b1-3)[Fuc(a1-4)]GlcNAc
# Outline: as §1
# [9] = target: Fuc(a1-3)[Gal(b1-4)]GlcNAc6S
# Outline: as §1
# Gal(a1-2)Gal = target: Gal(a1-2)Gal
# Outline: as §1
# Gal(a1-3)Gal(b1-3)GlcNAc = target: Gal(a1-3)Gal(b1-3)GlcNAc
# Outline: as §1
# [10] = target: Gal(a1-3)Gal(b1-3)GlcNAc(b1-3)GalNAc
# Outline: as §1
# [11] = target: Gal(a1-3)Gal(b1-4)GlcNAc(b1-6)GalNAc
# Outline: as §1
# Gal(b1-2)Gal = target: Gal(b1-2)Gal
# Outline: as §1
# [12] = target: Gal(b1-3)GalNAc(a1-3)[Fuc(a1-2)]Gal(b1-4)Glc
# Outline: as §1
# [13] = target: Gal(b1-3)GalNAc(b1-3)Gal(a1-4)Gal(b1-4)Glc
# Outline: as §1
# [14] = target: Gal(b1-3)GlcNAc(b1-6)[Gal(b1-3)]GalNAc
# Outline: as §1
# [15] = target: Gal(b1-3)[Neu5Ac(a2-6)]GalNAc
# Outline: as §1
# Gal(b1-4)GlcNAc(b1-2)Man = target: Gal(b1-4)GlcNAc(b1-2)Man
# Outline: as §1
# [16] = target: Gal(b1-4)GlcNAc(b1-3)Gal(b1-4)GlcNAc(b1-2)Man(a1-3)[Gal(b1-4)GlcNAc(b1-3)Gal(b1-4)GlcNAc(b1-2)Man(a1-6)]Man(b1-4)GlcNAc(b1-4)GlcNAc
# Outline: as §1
# [17] = target: Gal(b1-4)GlcNAc(b1-3)Gal(b1-4)GlcNAc(b1-3)Gal(b1-4)GlcNAc(b1-2)Man(a1-3)[Gal(b1-4)GlcNAc(b1-3)Gal(b1-4)GlcNAc(b1-3)Gal(b1-4)GlcNAc(b1-2)Man(a1-6)]Man(b1-4)GlcNAc(b1-4)GlcNAc
# Outline: as §1
# [18] = target: Gal(b1-4)GlcNAc(b1-3)Gal(b1-4)GlcNAc(b1-3)Gal(b1-4)GlcNAc(b1-3)Gal(b1-4)GlcNAc(b1-3)Gal(b1-4)GlcNAc(b1-2)Man(a1-3)[Gal(b1-4)GlcNAc(b1-3)Gal(b1-4)GlcNAc(b1-3)Gal(b1-4)GlcNAc(b1-3)Gal(b1-4)GlcNAc(b1-3)Gal(b1-4)GlcNAc(b1-2)Man(a1-6)]Man(b1-4)GlcNAc(b1-4)[Fuc(a1-6)]GlcNAc
# Outline: as §1
# [19] = target: Gal(b1-4)GlcNAc(b1-3)Gal(b1-4)GlcNAc(b1-3)[Gal(b1-4)GlcNAc(b1-3)Gal(b1-4)GlcNAc(b1-6)]GalNAc
# Outline: as §1
# [20] = target: Gal(b1-4)GlcNAc(b1-3)Gal(b1-4)GlcNAc(b1-6)[Gal(b1-3)]GalNAc
# Outline: as §1
# GalNAc(b1-4)GlcNAc = target: GalNAc(b1-4)GlcNAc
# Outline: as §1
binder,measurement,setting,value
B1,glycan array binding signal (z-score),[1],1.37
same,glycan array binding signal (z-score),[2],0.581
same,glycan array binding signal (z-score),[3],0.324
same,glycan array binding signal (z-score),[4],2.39
same,glycan array binding signal (z-score),[5],-0.277
same,glycan array binding signal (z-score),[6],-0.042
same,glycan array binding signal (z-score),[7],-0.469
same,glycan array binding signal (z-score),[8],0.08
same,glycan array binding signal (z-score),[9],0.01
same,glycan array binding signal (z-score),Gal(a1-2)Gal,-0.625
same,glycan array binding signal (z-score),Gal(a1-3)Gal(b1-3)GlcNAc,-0.681
same,glycan array binding signal (z-score),[10],-0.095
same,glycan array binding signal (z-score),[11],-0.006
same,glycan array binding signal (z-score),Gal(b1-2)Gal,-0.215
same,glycan array binding signal (z-score),[12],0.601
same,glycan array binding signal (z-score),[13],0.926
same,glycan array binding signal (z-score),[14],1.3
same,glycan array binding signal (z-score),[15],-0.674
same,glycan array binding signal (z-score),Gal(b1-4)GlcNAc(b1-2)Man,0.337
same,glycan array binding signal (z-score),[16],5.46
same,glycan array binding signal (z-score),[17],3.17
same,glycan array binding signal (z-score),[18],-0.419
same,glycan array binding signal (z-score),[19],4.67
same,glycan array binding signal (z-score),[20],2.73
same,glycan array binding signal (z-score),GalNAc(b1-4)GlcNAc,-0.736

# Source: the supplement of paper PMC8728848
